Values without a mark were called inactive. Results filed as inconclusive are left out. The source made the active and inactive calls. Unless noted, the call rests on the fitted dose curve; in most records, active means well fitted curve in the direction sought with a large enough effect in the repeat runs; inconclusive means weak or mixed curves; inactive means no such curve, though single readings can be large; an effect the other way counts as inactive or inconclusive.

Test [1] can be described thus: qHTS assay to identify small molecule agonists of the sonic hedgehog signaling (Shh) pathway (AID 1259368; calls by dose curve;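 further: NIH/3T3-derived 3T3Gli1-Luc cells carrying a stable Gli1-driven firefly luciferase reporter; series mostly up to about 92 µM; nearly all actives have a fitted effect of over 15% in size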). Summed up:
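A Gli1 transcriptional response element controlled firefly luciferase in 3T3Gli1-Luc cells. Compounds and a positive control were added 4 hr after plating, and cells were incubated a further 24 hr at 37 C before luminescence detection.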
In general terms: qHTS replaces the single test concentration by a dilution series.

Test [2] is described as follows: qHTS assay to identify small molecule antagonists of the sonic hedgehog signaling (Shh) pathway (AID 1259369; calls by dose curve; further: nearly all actives have a fitted effect of over 45% in size; further: potency means the concentration at half of the fitted maximal effect). Summed up: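 For antagonist detection, the reporter line received test compounds together with conditioned medium, incubated 24hr at 37 C, 5% CO2, then luminescence was recorded following 30min room-temperature luciferase reagent incubation.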
Test [3] concerns the target Estrogen receptor beta (Homo sapiens) (UniProt Q92731). The test is described as follows: qHTS assay to identify small molecule antagonists of the estrogen receptor beta (ER-beta) signaling pathway (AID 1259378; active means well fitted inhibition curve with a large enough effect in the signal ratio in the repeat runs, not every such curve was filed as active; the % refers to the signal ratio). The essentials: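 ER-beta-UAS-bla HEK293T (GripTite) cells in 2% charcoal-stripped FBS medium were preincubated 6 hr at 37C, dosed with compound, then stimulated with 1 nM E2 (final) for 16 hr; beta-lactamase reporter read by B/G FRET fluorescence after 2 hr substrate loading.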

Test [4] in a line: qHTS assay to identify small molecule agonists of the androgen receptor (AR) signaling pathway in the presence of an antagonist - cell viability counter screen (AID 1259379).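 Further: MDA-kb2 human breast cancer cells carrying an MMTV luciferase reporter; series mostly up to about 92 µM; nearly all actives have a fitted effect of over 25% in size.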 The essentials:
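Seed MDA-kb2 at 3,000 cells/well; incubate 5 hr, 37C, 0% CO2. Add nilutamide to 3.0uM final, then pin compounds at 15 concentrations. Incubate 16 hr. Add CellTiter-Fluor at 15 hr, read fluorescence after 1 hr.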

A short description of test [5]: qHTS assay to identify small molecule agonists of the estrogen receptor beta (ER-beta) signaling pathway - cell viability counter screen (AID 1259380). Further: nearly all actives have a fitted effect of over 30% in size. Summed up: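 CellTiter-Glo read, 30 min RT, same wells as bla assay; cells ER-beta-UAS-bla HEK293T; 16 hr compound, 37C; medium 2% charcoal-stripped FBS.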
Test [6] is described as follows: qHTS assay to identify small molecule antagonists of the estrogen receptor beta (ER-beta) signaling pathway - cell viability counter screen (AID 1259382). Further: series mostly up to about 92 µM; nearly all actives have a fitted effect of over 55% in size. Summed up:
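In this multiplexed counter screen, cells were seeded at 2,000 per well in medium with 2% charcoal-stripped FBS and incubated 6 hr before compound and 1nM final E2 were added. Sixteen hours later, ATP-based luminescence reported viability.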

Test [7] concerns the target Thyrotropin receptor (Homo sapiens) (UniProt P16473). Nature of the test: qHTS assay to identify small molecule antagonists of the thyroid stimulating hormone receptor (TSHR) signaling pathway (AID 1259385; calls by dose curve; further: nearly all actives have a fitted effect of over 20% in size). Summed up:
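TSHR-HEK293 cells were plated and held 18 h at 37C/5% CO2, then given compound plus Ro20-1724 and stimulated with TSH at 1.5 ng/mL final. After 30 min at room temperature, cAMP was detected with cAMP-d2/anti-cAMP-cryptate (1 h) by fluorescence.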

Test [8] can be described thus: qHTS assay to identify small molecule agonists of the estrogen receptor alpha (ER-alpha) signaling pathway in the presence of an antagonist - cell viability counter screen (AID 1259386).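 Further: series mostly up to about 92 µM; cells exposed to compounds for 22 h at 37 °C before the viability read; nearly all actives have a fitted effect of over 30% in size.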 Summed up: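 Viability counter screen using VM7Luc4E2 (full-length ER-alpha, four ERE-luciferase). The cells were treated with compounds alongside ICI-182,780 10.0nM for 22hr, and live-cell protease fluorescence was quantified with CellTiter-Fluor.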

Test [9] deals with Progesterone receptor (Homo sapiens) (UniProt P06401). The test is described as follows: qHTS assay to identify small molecule agonists of the progesterone receptor (PR) signaling pathway (AID 1346784; calls by dose curve; further: nearly all actives have a fitted effect of over 30% in size). Summed up:
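PR-UAS-bla HEK 293T cells (beta-lactamase reporter under UAS) in 2% charcoal-stripped FBS, dosed with 23 nL compound after 6 hr, incubated 16hr at 37C. LiveBLAzer B/G FRET substrate added, fluorescence read after 2 hours.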

Test [10] has the same target. Nature of the test: qHTS assay to identify small molecule antagonists of the progesterone receptor (PR) signaling pathway (AID 1346795; active means well fitted inhibition curve with a large enough effect in the signal ratio in the repeat runs, not every such curve was filed as active; the % refers to the signal ratio). Summed up: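 PR-UAS-bla HEK293T cells with beta-lactamase reporter under UAS control, in 2% charcoal-stripped FBS, treated with compounds plus 1 nM promegestone (R5020, final) for 16 hr at 37C. Read-out: FRET beta-lactamase substrate fluorescence after 2 hr at room temperature.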

A short description of test [11]: qHTS assay to identify small molecule antagonists of the progesterone receptor (PR) signaling pathway - cell viability counter screen (AID 1346798). Further: series mostly up to about 92 µM; nearly all actives have a fitted effect of over 50% in size. Summed up: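 PR-UAS-bla HEK293T cells, 3,000/well in 2% charcoal-stripped FBS medium, dosed with compounds plus R5020 agonist and incubated 16 h at 37C. Viability then measured in the same wells by CellTiter-Glo luminescence after 30 min at RT.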

Test [12] in a line: qHTS assay to identify small molecule agonists of the progesterone receptor (PR) signaling pathway - cell viability counter screen (AID 1346799; calls by dose curve; further: nearly all actives have a fitted effect of over 45% in size). Summed up:
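Counter screen in the PR-UAS-bla HEK293T wells (2% charcoal-stripped FBS, 16 h compound exposure at 37 C) after the bla read. CellTiter-Glo added, 30 min at room temperature, luminescence read as cell viability.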

The nature of test [13]: qHTS assay to identify small molecule antagonists of the TGF-beta/Smad signaling pathway - cell viability counter screen (AID 1346824). Further: nearly all actives have a fitted effect of over 50% in size. The essentials: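 SBE-bla HEK 293T cells were plated overnight at 37 C, then given compounds in DMSO plus TGF-beta1 (added as 0.25 ng/mL solution) for 5 hr. After the bla read, CellTiter-Glo was added to the same wells and luminescence read after 30 min at room temperature.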

Test [14] is described as follows: qHTS assay to identify small molecule agonists of the TGF-beta/Smad signaling pathway - cell viability counter screen (AID 1346829). Further: top concentration of the series differs between compounds; nearly all actives have a fitted effect of over 45% in size. The essentials:
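In parallel with the Smad reporter read, viability of HEK 293T cells stably carrying SBE-bla is quantified by ATP luminescence following 5 hr compound treatment.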

Test [15] in a line: qHTS assay to identify small molecule agonists of the TGF-beta/Smad signaling pathway (AID 1346859; active means well fitted activation curve with a large enough effect in the signal ratio in the repeat runs, not every such curve was filed as active; the % refers to the signal ratio; further: series mostly up to about 77 µM). The essentials:
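SBE-bla HEK293T cells plated overnight, then compound exposure for 5 h at 37 C. Beta-lactamase reporter read with LiveBLAzer B/G FRET substrate after 2 h at room temperature, fluorescence at 405 nm excitation, 460/530 nm emission.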

Test [16] addresses Thyrotropin-releasing hormone receptor (Homo sapiens) (UniProt P34981). Nature of the test: qHTS assay to identify small molecule antagonists of the thyrotropin-releasing hormone receptor (TRHR) signaling pathway (AID 1346877; active means well fitted inhibition curve with a large enough effect in the repeat runs, not every such curve was filed as active; further: series mostly up to about 51 µM). The essentials:
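Following an 18 h incubation at 37 °C and a 2 h calcium dye load, TRHR-HEK293 cells were exposed to compound (5 min, room temperature) and challenged with TRH, 1 nM final.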

Test [17] has as its target Estrogen receptor beta (Homo sapiens) (UniProt Q92731). The test is described as follows: qHTS assay to identify small molecule agonists of the estrogen receptor beta (ER-beta) signaling pathway (AID 1259377; active means well fitted activation curve with a large enough effect in the signal ratio in the repeat runs, not every such curve was filed as active; the % refers to the signal ratio). The essentials: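 ER-beta-UAS-bla HEK293T cells in medium with 2% charcoal-stripped FBS were exposed to compounds for 16 h at 37C. Beta-lactamase reporter activity was read as fluorescence after 2 h with LiveBLAzer B/G FRET substrate at room temperature.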

In test [18] the target is Estrogen receptor (Homo sapiens) (UniProt P03372). The test is described as follows: qHTS assay to identify small molecule agonists of the estrogen receptor alpha (ER-alpha) signaling pathway in the presence of an antagonist (AID 1259383; calls by dose curve; further: top concentration of the series differs between compounds; nearly all actives have a fitted effect of over 15% in size). Summed up:
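Stably transfected VM7Luc4E2 reporter cells, kept 5 days in charcoal-stripped serum, received ICI-182,780 at 10.0nM final before compound addition. Following 22hr incubation at 37C and 5% CO2, luciferase signal was read by luminescence.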

The nature of test [19]: qHTS assay to identify small molecule agonists or antagonists of the thyroid stimulating hormone receptor (TSHR) signaling pathway - wild type cell line counter screen (AID 1259384; calls by dose curve). Summed up: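 Wild-type HEK293 cells were plated 18 h at 37 C/5% CO2, pin-dosed with compound plus Ro20-1724 medium, held 30 min at room temperature, then given cAMP-d2 and anti-cAMP-cryptate; fluorescence was read after 1 h. Fifteen concentrations, triplicate.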

For test [20], the target named is Androgen receptor (Homo sapiens) (UniProt P10275). The test is described as follows: qHTS assay to identify small molecule agonists of the androgen receptor (AR) signaling pathway in the presence of an antagonist (AID 1259381; calls by dose curve; further: nearly all actives have a fitted effect of over 15% in size). The essentials: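 Test compounds at 15 concentrations were incubated for 16hr with MDA-kb2 reporter cells in presence of 3.0uM nilutamide (final). Signal: ONE-Glo luciferase luminescence.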
Chain of Androgen receptor (Homo sapiens) (P10275 whole entry, looked up): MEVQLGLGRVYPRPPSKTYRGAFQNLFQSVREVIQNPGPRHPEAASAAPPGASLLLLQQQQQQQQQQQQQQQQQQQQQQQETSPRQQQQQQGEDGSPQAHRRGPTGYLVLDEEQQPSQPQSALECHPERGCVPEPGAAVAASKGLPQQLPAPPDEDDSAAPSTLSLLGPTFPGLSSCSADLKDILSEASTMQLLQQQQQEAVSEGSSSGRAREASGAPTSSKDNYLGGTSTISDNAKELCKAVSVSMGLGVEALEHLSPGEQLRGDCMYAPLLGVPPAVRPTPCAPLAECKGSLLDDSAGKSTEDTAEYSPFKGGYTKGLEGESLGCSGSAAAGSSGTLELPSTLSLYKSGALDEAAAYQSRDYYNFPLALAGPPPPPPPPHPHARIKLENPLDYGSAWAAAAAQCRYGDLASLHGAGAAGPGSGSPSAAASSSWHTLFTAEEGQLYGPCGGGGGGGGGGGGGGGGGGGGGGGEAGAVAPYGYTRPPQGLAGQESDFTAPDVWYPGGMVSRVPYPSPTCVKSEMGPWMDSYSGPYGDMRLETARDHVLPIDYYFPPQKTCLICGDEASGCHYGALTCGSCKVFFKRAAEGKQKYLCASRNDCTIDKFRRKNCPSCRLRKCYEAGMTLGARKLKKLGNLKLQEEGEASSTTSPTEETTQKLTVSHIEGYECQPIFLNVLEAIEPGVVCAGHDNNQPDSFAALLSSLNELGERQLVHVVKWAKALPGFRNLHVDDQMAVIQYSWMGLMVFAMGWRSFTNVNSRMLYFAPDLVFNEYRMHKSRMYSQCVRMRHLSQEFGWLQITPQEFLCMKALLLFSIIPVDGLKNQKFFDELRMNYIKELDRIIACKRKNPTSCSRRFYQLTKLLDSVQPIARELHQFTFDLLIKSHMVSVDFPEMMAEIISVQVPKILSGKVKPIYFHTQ

Chain of Estrogen receptor (Homo sapiens) (P03372 whole entry, looked up): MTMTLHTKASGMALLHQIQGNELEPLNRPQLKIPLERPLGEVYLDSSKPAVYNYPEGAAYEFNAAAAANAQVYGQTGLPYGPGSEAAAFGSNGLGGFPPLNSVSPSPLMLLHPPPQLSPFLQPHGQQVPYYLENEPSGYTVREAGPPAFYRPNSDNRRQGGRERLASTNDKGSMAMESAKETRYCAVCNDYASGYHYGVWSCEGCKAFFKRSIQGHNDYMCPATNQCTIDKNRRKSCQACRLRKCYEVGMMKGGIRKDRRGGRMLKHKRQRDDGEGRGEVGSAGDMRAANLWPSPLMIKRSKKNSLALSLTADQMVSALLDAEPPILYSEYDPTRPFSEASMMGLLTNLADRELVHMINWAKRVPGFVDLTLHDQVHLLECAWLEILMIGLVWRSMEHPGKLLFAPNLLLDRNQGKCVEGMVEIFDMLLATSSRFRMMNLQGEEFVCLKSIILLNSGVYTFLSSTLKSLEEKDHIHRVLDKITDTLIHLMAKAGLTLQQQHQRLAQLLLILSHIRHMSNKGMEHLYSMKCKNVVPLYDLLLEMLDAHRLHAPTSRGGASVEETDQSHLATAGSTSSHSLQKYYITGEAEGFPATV
Chain of Thyrotropin receptor (Homo sapiens) (P16473 whole entry, looked up): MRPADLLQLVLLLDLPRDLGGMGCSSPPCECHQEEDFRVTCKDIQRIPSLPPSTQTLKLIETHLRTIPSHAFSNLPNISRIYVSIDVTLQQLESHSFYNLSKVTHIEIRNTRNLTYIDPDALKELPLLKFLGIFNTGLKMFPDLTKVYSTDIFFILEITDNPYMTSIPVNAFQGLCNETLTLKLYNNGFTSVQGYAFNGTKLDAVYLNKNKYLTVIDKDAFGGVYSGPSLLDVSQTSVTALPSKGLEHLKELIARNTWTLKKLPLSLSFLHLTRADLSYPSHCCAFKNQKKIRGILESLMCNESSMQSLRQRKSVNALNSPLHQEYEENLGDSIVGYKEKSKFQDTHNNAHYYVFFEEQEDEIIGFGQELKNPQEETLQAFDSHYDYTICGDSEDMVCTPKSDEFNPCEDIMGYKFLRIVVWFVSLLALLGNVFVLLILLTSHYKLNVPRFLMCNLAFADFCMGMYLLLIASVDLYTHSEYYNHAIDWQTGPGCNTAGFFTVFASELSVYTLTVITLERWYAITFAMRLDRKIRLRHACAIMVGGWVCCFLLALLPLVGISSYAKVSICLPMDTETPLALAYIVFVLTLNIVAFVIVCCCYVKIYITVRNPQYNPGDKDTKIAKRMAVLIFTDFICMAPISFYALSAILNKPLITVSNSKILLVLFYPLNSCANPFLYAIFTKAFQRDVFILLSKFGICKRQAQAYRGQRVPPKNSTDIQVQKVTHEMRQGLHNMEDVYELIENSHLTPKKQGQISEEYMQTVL
Chain of Estrogen receptor beta (Homo sapiens) (Q92731 whole entry, looked up): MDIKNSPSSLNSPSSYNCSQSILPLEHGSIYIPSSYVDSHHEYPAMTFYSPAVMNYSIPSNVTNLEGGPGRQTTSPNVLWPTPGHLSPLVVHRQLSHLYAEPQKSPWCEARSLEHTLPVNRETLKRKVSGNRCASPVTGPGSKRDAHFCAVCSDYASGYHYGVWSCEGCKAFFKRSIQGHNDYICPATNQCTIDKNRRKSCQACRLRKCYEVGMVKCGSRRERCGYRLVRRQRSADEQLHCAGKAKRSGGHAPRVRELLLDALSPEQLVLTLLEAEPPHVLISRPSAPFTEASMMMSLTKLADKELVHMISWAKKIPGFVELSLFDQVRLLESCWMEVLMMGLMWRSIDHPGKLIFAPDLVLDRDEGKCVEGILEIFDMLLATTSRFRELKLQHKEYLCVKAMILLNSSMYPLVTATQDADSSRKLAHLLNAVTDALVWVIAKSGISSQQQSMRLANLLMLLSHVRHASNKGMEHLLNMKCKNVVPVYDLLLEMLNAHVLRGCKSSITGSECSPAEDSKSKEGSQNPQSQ
Chain of Progesterone receptor (Homo sapiens) (P06401 whole entry, looked up): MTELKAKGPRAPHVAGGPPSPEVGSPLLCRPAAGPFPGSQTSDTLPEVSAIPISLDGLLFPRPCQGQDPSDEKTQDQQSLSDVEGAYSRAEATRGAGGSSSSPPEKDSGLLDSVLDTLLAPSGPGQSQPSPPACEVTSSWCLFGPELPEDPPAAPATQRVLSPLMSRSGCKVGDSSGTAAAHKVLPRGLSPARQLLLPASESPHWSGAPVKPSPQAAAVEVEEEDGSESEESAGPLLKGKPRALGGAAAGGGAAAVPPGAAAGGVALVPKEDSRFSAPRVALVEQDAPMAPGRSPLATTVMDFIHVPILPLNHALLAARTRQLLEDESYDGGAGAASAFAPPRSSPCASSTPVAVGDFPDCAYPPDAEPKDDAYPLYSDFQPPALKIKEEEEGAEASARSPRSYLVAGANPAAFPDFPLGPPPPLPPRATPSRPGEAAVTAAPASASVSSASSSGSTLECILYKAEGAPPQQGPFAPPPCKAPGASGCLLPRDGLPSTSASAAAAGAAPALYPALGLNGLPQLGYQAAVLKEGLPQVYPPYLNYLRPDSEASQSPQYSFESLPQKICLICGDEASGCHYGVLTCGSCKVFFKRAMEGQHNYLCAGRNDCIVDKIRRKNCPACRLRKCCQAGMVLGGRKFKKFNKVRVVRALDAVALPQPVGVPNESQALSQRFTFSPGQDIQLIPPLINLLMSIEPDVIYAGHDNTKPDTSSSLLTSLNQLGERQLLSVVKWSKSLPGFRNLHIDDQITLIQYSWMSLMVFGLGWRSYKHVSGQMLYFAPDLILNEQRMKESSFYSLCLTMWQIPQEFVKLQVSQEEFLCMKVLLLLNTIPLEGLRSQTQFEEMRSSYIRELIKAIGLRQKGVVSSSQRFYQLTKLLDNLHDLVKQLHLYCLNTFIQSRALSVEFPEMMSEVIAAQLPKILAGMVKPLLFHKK
Chain of Thyrotropin-releasing hormone receptor (Homo sapiens) (P34981 whole entry, looked up): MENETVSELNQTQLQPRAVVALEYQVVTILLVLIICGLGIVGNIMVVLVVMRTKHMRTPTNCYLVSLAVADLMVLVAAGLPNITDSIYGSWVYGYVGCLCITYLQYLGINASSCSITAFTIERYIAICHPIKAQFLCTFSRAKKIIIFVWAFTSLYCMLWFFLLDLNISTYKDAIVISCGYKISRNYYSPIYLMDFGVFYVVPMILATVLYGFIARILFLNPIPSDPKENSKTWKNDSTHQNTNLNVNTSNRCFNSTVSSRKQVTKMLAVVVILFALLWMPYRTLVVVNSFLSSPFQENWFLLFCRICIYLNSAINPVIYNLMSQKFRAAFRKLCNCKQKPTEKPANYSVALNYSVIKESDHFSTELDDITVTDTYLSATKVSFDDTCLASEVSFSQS

As for `CCCc1ccccc1O`, the Potency entry in [1], in test [2], in test [3], in [4], in test [5] and in [6] was “inactive” each time. Also, the Potency result in [7], in [9], in test [10], in test [11] and in [12] was “inactive” each time. In addition, the result in test [8], in test [13], in [14], in test [15] and in test [16] was inactive.

Consider `COC(=O)[C@H]1[C@H]2C[C@@H]3c4[nH]c5cc(OC)ccc5c4CCN3C[C@H]2C[C@@H](OC(=O)COc2ccc(OC)cc2)[C@@H]1OC`, for which the Potency result in [1], in test [2], in test [4], in test [18], in [7] and in test [9] was “inactive” in each case. In addition, the Potency result in test [10], in [11] and in test [12] was “inactive” throughout. For the same compound, the call in test [17], in [19], in [8], in test [13] and in test [16] was inactive.

`CC(C)CCCC(C)NCCC(C)C` (centres undefined): the Potency result in test [1], in test [2], in test [3], in test [4], in test [5] and in test [20] was “inactive” each time. Besides, the Potency result in test [6], in [18], in [7], in test [10], in test [11] and in test [12] was “inactive” throughout. Further, the result in test [8], in [14], in [15] and in test [16] was inactive.

For the compound `NC1CCN(c2cccc(Cl)n2)CC1`, the Potency result in [1], in test [3], in [4], in test [5], in test [20] and in test [6] was “inactive” throughout. Moreover, the Potency entry in test [9], in test [10], in test [11] and in [12] was “inactive” throughout. Further, the Potency in [2] is 1.33 µM (active). The outcome in [8], in test [13], in test [15] and in test [16] was inactive.

With `CC(C=O)Cc1ccc(C(C)C)cc1` (centres undefined), the Potency entry in test [1], in test [2], in test [3], in test [4], in [5] and in test [6] was “inactive” throughout. Also, the Potency entry in test [7], in test [9], in test [10], in test [11] and in [12] was “inactive” in each case. The result in test [19], in test [8], in [14], in [15] and in [16] was inactive.

Take `O=Cc1ccccc1[N+](=O)[O-]`: the Potency entry in test [1], in test [2], in test [4], in test [5], in [6] and in [18] was “inactive” in each case. The Potency result in test [7], in test [9], in test [10] and in [11] was “inactive” each time. Besides, the result in [17], in [19], in test [8], in [13], in test [14] and in test [15] was inactive.

With `CCC(C)OC(=O)N1CCCCC1CCO` (centres undefined), the Potency result in test [1], in test [2], in test [4], in test [5], in test [7] and in test [9] was “inactive” each time. The Potency result in test [10], in [11] and in [12] was “inactive” throughout. Further, the outcome in [17], in test [8], in test [13], in test [14], in test [15] and in test [16] was inactive.

Turning to `O=C(O)c1ccccc1S`, the Potency result in test [1], in test [2], in [3], in test [4], in [5] and in test [18] was “inactive” throughout. The Potency entry in test [7], in test [9], in test [10], in [11] and in test [12] was “inactive” each time. Also, the compound was called inactive in test [19], in [8], in test [13], in [14] and in test [15].

These data come from PubChem BioAssay (Tox21).
